Experimental findings from publication PMC5540273 (PLoS ONE, 2017) are described below.
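Further: KINOMEscan kinase panel screen.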

One experiment concerns T1, CDC2L5.
T1 construct: gene CDK13
The following applies: concentration: 1 μM, replicates: in singlicate; n = 1.
As for `COc1cc2ncn(-c3cc(OCc4ccncc4Br)c(C(N)=O)s3)c2cc1OC` [GW854278], the “%Inh” value amounted to 5%.
On the same count and under the same terms, as for `Cc1cc(Nc2nc(-c3cccc(C)n3)nc3ccccc23)ccn1` [GW872411], the figure is 0%; as for `Cc1nnc(-c2ccc(C)c(-c3ccc(C(=O)O)cc3)c2)o1` [GW608005], 0%.
With `COc1cc(Nc2ccnc3ccc(C(F)(F)F)cc23)cc(OC)c1OC` [GW577382], the “%Inh” value is 0%.
Same read-out and setting: next, `FC(F)(F)c1ccc(-c2ncn(CCCN3CCOCC3)c2-c2ccncc2)cc1` [SB-217780]: 15%.
The same measure, in the same setting: as for `Cl.c1ccc(Cn2cnc3cc(Nc4ncnc5ccccc45)ccc32)cc1` [GW272142], the figure is 0%; as for `Cc1ccc(-c2ccc3c(ccc4sc5c(c43)NC[C@@H](C)N=C5N(C)C)n2)cn1`, 0%.
Turning to `Cl.NS(=O)(=O)c1cccc(Nc2cc(-c3ccc(F)cc3)n[nH]2)c1` [GW824645], the “%Inh” value is listed as 0%.
For the compound `CCc1ccc(-c2ccc3c(c2)-c2nn(C)cc2S(=O)(=O)N3C)cc1`, the “%Inh” value was determined as 16%.
Still for that read-out and setting: next, `O=C(Nc1ccc2c(c1)OCO2)NC1CCN(c2ccnc(NCc3ccc(F)cc3)n2)CC1` [GSK1379859]: 0%; `Cc1nc(N(C)[C@H]2CN(C(=O)CC#N)CC[C@H]2C)c2cc[nH]c2n1`: 0%; `CCCC(=O)Nc1n[nH]c2ncc(-c3cccc4ccccc34)cc12` [SB-642057]: 0%.
Regarding `COC(=O)c1c(-c2ccccc2)c2cc(C)ccc2c(=O)n1Cc1ccccc1`, the “%Inh” value turned out to be 0%.
On to `Cc1ccc(Oc2ccc(Nc3ncnc4cc[nH]c34)cc2C)cn1`, for which the “%Inh” value amounted to 0%.
Still for that read-out and setting: next, `COc1cc2ncn(-c3cc(OCCCc4ccccc4)c(C(N)=O)s3)c2cc1OC` [GSK205189]: 0%.
Same read-out and setting: next, `O=C1NC(=O)C(c2ccccc2)=C1Nc1cccc(O)c1` [SB-390534]: 1%; `CN1C(=O)C(Nc2ccccc2)=C(c2ccccc2)C1=O` [SB-300079]: 0%.
Same read-out and setting: as for `COc1ccc(-n2cnc3c(N)ncnc32)cc1` [SKF-97236], the figure is 4%.
With `COc1ccc(Nc2nccc(N3CCC(NS(=O)(=O)c4ccc(NC(C)=O)cc4)C3)n2)cc1` (stereo not drawn) [GSK1379729], the “%Inh” value is reported as 0%.
Still for that read-out and setting: as for `Nc1ncnc2c1ncn2-c1cccc2ccccc12` [SKF-97184], the figure is 26%; as for `Nc1nc(-c2ccccc2F)c(-c2ccnc3ccccc23)s1` [GW560459], 0%; as for `CCc1nc(-c2cccc(C)c2)c(-c2ccncc2)s1`, 0%.
Still for that read-out and setting: next, `CCS(=O)c1ccc(-c2coc3ccc(-c4nnc(C)o4)cc23)cc1` (stereo not drawn): 14%.
Take `O=c1cc(N2CCOCC2)nc2n(Cc3ccc(F)c(Cl)c3)ccn12` [GSK2297099]: the “%Inh” value came out at 0%.
On the same count and under the same terms, next, `COC(=O)c1c(-c2ccccc2)c2cc(Br)ccc2c(=O)n1Cc1ccc(NC(=O)CCC(=O)O)cc1`: 13%; `COc1cc2ncn(-c3cc(OCc4ccncc4)c(C(N)=O)s3)c2cc1OC` [GSK336313]: 0%.
`CCn1c(-c2nonc2N)nc2ccccc21` [SB-693162/GW549034]: the “%Inh” value is reported as 0%.
Still for that read-out and setting: as for `CCC(=O)c1c(-c2ccccc2)c2cc(Cl)ccc2c(=O)n1Cc1cc(S(C)(=O)=O)n(CC(N)=O)n1`, the figure is 0%.
On the same count and under the same terms, as for `O=C(Nc1n[nH]c2nc(-c3ccccc3)c(Cl)cc12)C1CC1` [SB-734909], the figure is 0%; as for `COc1cccc(-n2cnc3c(N)ncnc32)c1` [SKF-97416], 36%.
Same read-out and setting: as for `CCS(=O)(=O)c1ccc(OC)c(Nc2ncc(-c3ccc(F)cc3)o2)c1.Cl` [GW591947], the figure is 0%.
On to `COc1cc(OC)cc(-c2cc3cnc(N)nc3nc2NC(=O)NC(C)(C)C)c1`, for which the “%Inh” value is 0%.
On the same count and under the same terms, next, `COc1cc2nccc(Nc3ccc(OCc4ccc(NC(C)=O)cc4)cc3)c2cc1OC.Cl` [GW440135]: 0%; `O=C(Nc1n[nH]c2cc(-c3ccccc3F)ccc12)C1CC1` [SB-733371]: 33%.
Still for that read-out and setting: next, `CN1C(=O)C(Nc2cc(Cl)c(O)c(Cl)c2)=C(c2ccc(Cl)cc2)C1=O` [SB-404321]: 0%.
Same read-out and setting: as for `C[C@@H]1CC[C@H](C(=O)NC2CCCCC2)CN1c1cc(-c2ccc3c(N)n[nH]c3c2)nc(N)n1` [GSK2291363], the figure is 0%.

For another experiment, the system named is T2, CDK11.
T2 construct: gene CDK19
The settings on record: concentration: 1 μM, replicates: in singlicate; n = 1.
Turning to `COc1cc2ncn(-c3cc(OCc4ccncc4Br)c(C(N)=O)s3)c2cc1OC` [GW854278], the “%Inh” value stood at 11%.
Consider `Cc1cc(Nc2nc(-c3cccc(C)n3)nc3ccccc23)ccn1` [GW872411], for which the “%Inh” value is reported as 0%.
On the same count and under the same terms, next, `Cc1nnc(-c2ccc(C)c(-c3ccc(C(=O)O)cc3)c2)o1` [GW608005]: 0%; `COc1cc(Nc2ccnc3ccc(C(F)(F)F)cc23)cc(OC)c1OC` [GW577382]: 19%; `FC(F)(F)c1ccc(-c2ncn(CCCN3CCOCC3)c2-c2ccncc2)cc1` [SB-217780]: 0%.
Same read-out and setting: as for `Cl.c1ccc(Cn2cnc3cc(Nc4ncnc5ccccc45)ccc32)cc1` [GW272142], the figure is 8%.
Still for that read-out and setting: next, `Cc1ccc(-c2ccc3c(ccc4sc5c(c43)NC[C@@H](C)N=C5N(C)C)n2)cn1`: 0%; `Cl.NS(=O)(=O)c1cccc(Nc2cc(-c3ccc(F)cc3)n[nH]2)c1` [GW824645]: 3%; `CCc1ccc(-c2ccc3c(c2)-c2nn(C)cc2S(=O)(=O)N3C)cc1`: 8%.
`O=C(Nc1ccc2c(c1)OCO2)NC1CCN(c2ccnc(NCc3ccc(F)cc3)n2)CC1` [GSK1379859]: the “%Inh” value turned out to be 53%.
The same measure, in the same setting: as for `Cc1nc(N(C)[C@H]2CN(C(=O)CC#N)CC[C@H]2C)c2cc[nH]c2n1`, the figure is 0%.
Still for that read-out and setting: next, `CCCC(=O)Nc1n[nH]c2ncc(-c3cccc4ccccc34)cc12` [SB-642057]: 0%; `COC(=O)c1c(-c2ccccc2)c2cc(C)ccc2c(=O)n1Cc1ccccc1`: 0%.
For the compound `Cc1ccc(Oc2ccc(Nc3ncnc4cc[nH]c34)cc2C)cn1`, the “%Inh” value worked out at 19%.
On the same count and under the same terms, as for `COc1cc2ncn(-c3cc(OCCCc4ccccc4)c(C(N)=O)s3)c2cc1OC` [GSK205189], the figure is 0%.
Still for that read-out and setting: as for `O=C1NC(=O)C(c2ccccc2)=C1Nc1cccc(O)c1` [SB-390534], the figure is 0%; as for `CN1C(=O)C(Nc2ccccc2)=C(c2ccccc2)C1=O` [SB-300079], 0%.
Same read-out and setting: next, `COc1ccc(-n2cnc3c(N)ncnc32)cc1` [SKF-97236]: 0%.
As for `COc1ccc(Nc2nccc(N3CCC(NS(=O)(=O)c4ccc(NC(C)=O)cc4)C3)n2)cc1` (stereo not drawn) [GSK1379729], the “%Inh” value is 11%.
Still for that read-out and setting: next, `Nc1ncnc2c1ncn2-c1cccc2ccccc12` [SKF-97184]: 23%; `Nc1nc(-c2ccccc2F)c(-c2ccnc3ccccc23)s1` [GW560459]: 0%; `CCc1nc(-c2cccc(C)c2)c(-c2ccncc2)s1`: 0%.
The same measure, in the same setting: as for `CCS(=O)c1ccc(-c2coc3ccc(-c4nnc(C)o4)cc23)cc1` (stereo not drawn), the figure is 0%.
As for `O=c1cc(N2CCOCC2)nc2n(Cc3ccc(F)c(Cl)c3)ccn12` [GSK2297099], the “%Inh” value is reported as 0%.
Same read-out and setting: next, `COC(=O)c1c(-c2ccccc2)c2cc(Br)ccc2c(=O)n1Cc1ccc(NC(=O)CCC(=O)O)cc1`: 7%.
Same read-out and setting: as for `COc1cc2ncn(-c3cc(OCc4ccncc4)c(C(N)=O)s3)c2cc1OC` [GSK336313], the figure is 0%; as for `CCn1c(-c2nonc2N)nc2ccccc21` [SB-693162/GW549034], 11%.
The same measure, in the same setting: next, `CCC(=O)c1c(-c2ccccc2)c2cc(Cl)ccc2c(=O)n1Cc1cc(S(C)(=O)=O)n(CC(N)=O)n1`: 0%; `O=C(Nc1n[nH]c2nc(-c3ccccc3)c(Cl)cc12)C1CC1` [SB-734909]: 0%.
On to `COc1cccc(-n2cnc3c(N)ncnc32)c1` [SKF-97416], for which the “%Inh” value is reported as 1%.
`CCS(=O)(=O)c1ccc(OC)c(Nc2ncc(-c3ccc(F)cc3)o2)c1.Cl` [GW591947]: the “%Inh” value amounted to 19%.
Same read-out and setting: as for `COc1cc(OC)cc(-c2cc3cnc(N)nc3nc2NC(=O)NC(C)(C)C)c1`, the figure is 0%.
As to `COc1cc2nccc(Nc3ccc(OCc4ccc(NC(C)=O)cc4)cc3)c2cc1OC.Cl` [GW440135], the “%Inh” value was 34%.
In the case of `O=C(Nc1n[nH]c2cc(-c3ccccc3F)ccc12)C1CC1` [SB-733371], the “%Inh” value is on record as 0%.
`CN1C(=O)C(Nc2cc(Cl)c(O)c(Cl)c2)=C(c2ccc(Cl)cc2)C1=O` [SB-404321]: the “%Inh” value is 9%.
The same measure, in the same setting: next, `C[C@@H]1CC[C@H](C(=O)NC2CCCCC2)CN1c1cc(-c2ccc3c(N)n[nH]c3c2)nc(N)n1` [GSK2291363]: 7%.
